# Source: PubChem
# Most compounds without a hit are left out; they make up all but 7.3% or so of the library.
# IP6K1 inh: inhibitors of human IP6K1 | Q92551 | IP6K1 kinase, ADP-Glo luminescence, 2 h; stronger effect = lower value | activity change, % (series mostly up to about 58 µM) | actives 0.81% (n = 140,000) | AID 1645851; in the data active = activity change below about -25%
#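 ADP-Glo luminescence measures ADP made by human IP6K1 during a 2 h RT reaction with ATP/IP6 (mix at 1.3 mM/130 uM); top library doses 57.5 and 19.1 uM final.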
# Luciferase inh: blocks purified firefly luciferase enzyme activity | Potency, µM (series often up to 115 µM), actives largely listed as inhibitors | AID 1347043 | actives 2.5% (n = 76,000) | purified P. pyralis luciferase, luminescence, biochemical | P08659; note: potency is the fitted concentration of half-maximal effect; nearly all actives have a fitted effect of over 65% in size
# Target sequence (P08659 whole entry, looked up): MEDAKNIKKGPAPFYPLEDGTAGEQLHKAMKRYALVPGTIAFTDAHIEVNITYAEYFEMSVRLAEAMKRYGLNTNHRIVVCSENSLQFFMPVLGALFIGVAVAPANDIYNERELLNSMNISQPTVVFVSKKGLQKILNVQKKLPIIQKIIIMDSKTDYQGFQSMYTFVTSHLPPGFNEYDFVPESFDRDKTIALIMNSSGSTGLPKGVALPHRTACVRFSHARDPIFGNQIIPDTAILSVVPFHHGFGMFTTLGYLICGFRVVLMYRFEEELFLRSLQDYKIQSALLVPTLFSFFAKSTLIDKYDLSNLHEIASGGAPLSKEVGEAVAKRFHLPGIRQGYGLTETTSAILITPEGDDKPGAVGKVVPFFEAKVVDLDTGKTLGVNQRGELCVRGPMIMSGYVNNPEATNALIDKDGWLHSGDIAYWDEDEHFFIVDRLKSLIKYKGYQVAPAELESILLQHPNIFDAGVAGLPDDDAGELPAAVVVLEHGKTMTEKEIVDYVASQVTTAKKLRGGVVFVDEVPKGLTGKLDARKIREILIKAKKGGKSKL
#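 Purified P. pyralis luciferase (10nM final) in 50mM Tris acetate pH 7.5, 10mM Mg acetate, 0.01% Tween-20, 0.05% BSA with 10uM D-luciferin and 10uM ATP. Compounds titrated qHTS. Luminescence imaged on CCD.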
# HEK293 viab: counter-screen for SNCA expression inhibitors: cell viability; HEK-293-SNCA-luc viability, GF-AFC fluorescence, 24 h; Potency, µM (series often up to 57.1 µM), inactives show at the top dose activity change, negative = cytotoxicity, hits mostly cytotoxic; actives 0.12% (n = 150,000);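 note: potency is the fitted concentration of half-maximal effect; 0% = DMSO-treated cells and -100% = medium-only wells without cells; nearly all actives have a fitted effect of over 30% in size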
#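 HEK-293-SNCA-luc cells (1500/well) plated 24 h, then exposed 24 h to a dilution series; GF-AFC added 30 min at 37C, fluorescence 405/540 nm; normalised to medium-only and DMSO wells, Hill fit.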
# SNCA expr inh: reduces expression of the alpha-synuclein gene | HEK-293 SNCA-luciferase knock-in, luminescence, 24 h | Potency, µM (doses to about 57.2 µM), without a hit: at the top dose activity change, negative = inhibition, actives largely listed as inhibitors | actives 0.17% (n = 140,000);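 note: potency is the fitted concentration of half-maximal effect; plate controls were DMSO cells for no effect and cell-free wells for full effect; nearly all actives have a fitted effect of over 45% in size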
# NIH3T3 tox: NIH 3T3 cell cytotoxicity | Potency, µM (top dose mostly 96.7 µM), for inactives: at the top dose activity change, negative = cytotoxicity, hits mostly inhibitors | actives 4.3% (n = 94,000) | NIH 3T3 viability, CellTiter-Glo ATP luminescence, 48-72 h | AID 1345082; note: potency is the fitted concentration of half-maximal effect; nearly all actives have a fitted effect of over 55% in size
#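 First NIH 3T3 cells are plated at 400 cells/well; next compound is pinned in; then plates incubate 48 or 72 hr at 37 °C; finally CellTiter-Glo is added and luminescence read after 10 min.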
# HEK293 tox: cytotoxic compounds in HEK 293 cells | actives 6.6% (n = 94,000) | AID 1345083 | HEK 293 viability, ATP luminescence (CellTiter-Glo), 48-72 h | Potency, µM (top dose mostly 115 µM), for the others: at the top dose activity change, negative = cytotoxicity, hits mostly inhibitors; note: potency is the fitted concentration of half-maximal effect; nearly all actives have a fitted effect of over 60% in size
#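 Luminescence from cellular ATP, measured with CellTiter-Glo, indicates HEK 293 viability. Cells plated at 250 cells/well are treated with compound for 48 or 72 hr at 37 degree Celsius before reagent addition.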
# IP6K1 conf: confirmation of human IP6K1 inhibitors; Potency, µM (highest dose often 49 µM), without a hit: at the highest dose activity change, negative = inhibition, actives largely listed as inhibitors; recombinant IP6K1 kinase, ADP-Glo luminescence, 2 h; actives 13% (n = 1,200); shares compounds with IP6K1 inh; note: potency is the fitted concentration of half-maximal effect; nearly all actives have a fitted effect of over 65% in size
# The depositor's hits bear a star; i = inactive; ? = inconclusive; / = no result given; [ ] = dose if it differs, or a comment. Unless noted, calls come from the whole dose curve; as a rule, active = well fitted curve in the direction sought with a large enough effect; inconclusive = small, poorly fitted or top-dose-only effect, or another doubt; inactive = no such curve, though single readings can be large; an effect the other way counts as inactive or inconclusive. Unless noted, % is set by controls: 0 for no effect and ±100 for the full control effect.
SMILES,IP6K1 inh,Luciferase inh,HEK293 viab,SNCA expr inh,NIH3T3 tox,HEK293 tox,IP6K1 conf
COc1ccc(-c2cc(N3CCC(NC(=O)c4cccc(C#N)c4)CC3)n[nH]2)cc1,21,i,-9%,19%,?,?,/
COC(=O)C1=C(C)N=C2SC=C(CC(=O)NC3CC3)N2C1c1cccc(OC)c1 (centres undefined),6,i,-3%,-13%,-4%,?,/
CC(=O)N1CCC(C2CCN(C(=O)C3CNC3)C2)CC1 (centres undefined),4,i,7%[12.5 µM],-6%,3%,i,/
CCOc1ccc(CN(CCc2ccc3c(c2)OCO3)Cc2cc(OC)c(OC)cc2OC)cc1,-30*,/,-5%,-4%,/,/,51%
O=C1NCCOCCN(C(=O)NCCc2ccccc2)[C@@H]2CCCC[C@H]12,-9,i,5%,?,-11%,-8%,/
Cc1cc(COc2ccccc2)oc1C(=O)N1CCn2nc(C(C)O)cc2C1 (centres undefined),6,i,1%,5%,?,0%,/
COc1cccc(NC(=O)C2CCN(c3cn[nH]c(=O)c3)C2)c1 (centres undefined),5,i,16%,24%,2%,i,/
Cc1ccccc1N(C)C1CN(Cc2ccc(F)cc2)C1,-15,/,-2%[87.6 µM],11%[87.6 µM],-23%[138 µM],?,/
CCCN(C(=O)Cn1ncc2c([nH]c3ccccc32)c1=O)c1ccc(F)cc1,-37*,/,14%,-29%,/,/,-16%
O=C(c1ccc(F)cc1)N1CCC(Oc2ccccc2)C1 (centres undefined),20,i,8%,12%,i,4%,/
O=C(NCCc1ccc(F)cc1)C(=O)NCC(c1cccs1)S(=O)(=O)c1ccccc1 (centres undefined),-30*,/,-17%,22%,/,/,-3%
CC(=O)Nc1cccc(-c2nnc(SCC(=O)c3cc([N+](=O)[O-])ccc3Cl)o2)c1,-31*,/,?,-6%,/,/,?
CCCN(CC1CCOC1)C(=O)Nc1cc(F)c(F)c(F)c1 (centres undefined),-4,i,1%,-21%,?,?,/
CC(=O)Nc1ccc(NS(=O)(=O)c2ccc(Cl)s2)cc1,-28*,/,7%,13%,/,/,-25%
COCCn1c(=O)c(C(=O)N2CCC(c3ccccc3)CC2)nc2cccnc21,6,/,0%,6%,-14%,-9%,/
COc1ccc(C2Cn3nnc(C(=O)N4CCN(C(=O)CCc5ccccc5)CC4)c3CO2)cc1 (centres undefined),-25*,i,-4%,?,-27%,?,21%
O=C(O)CCC(=O)N1Cc2ccccc2CC2(CCCN(Cc3ccccn3)C2)C1 (centres undefined),-4,/,3%,17%,-2%,-1%,/
COc1ccc(-c2cccc(C(=O)N3CCN(C(=O)c4ccccc4Cl)CC3)c2)nn1,-4,/,/,/,-27%,-10%,/
O=C(c1cn2ccccc2n1)N1C[C@@H](CO)[C@H](c2ccncc2)C1,-5,i,-1%,4%,0%,0%,/
Cc1cccc(Nc2c3c(nc4nncn24)CCC3)c1C,-27*,/,-9%,48%,/,/,-3%
Cc1ccc(NC(=O)C(=O)NCC(c2ccc3c(c2)OCO3)N2CCN(C)CC2)cc1C (centres undefined),-27*,/,1%,?,/,/,-10%
CS(=O)(=O)c1ccc(CN2CCOC[C@H]2c2ncc(-c3ccc(C(F)(F)F)cc3)[nH]2)cc1,-3,i,2%,1%,?,?,/
CCOCc1nc(C2CCCN2C(=O)NCCC(=O)OCC)no1 (centres undefined),-11,i,-2%,2%,i,i,/
CC(C)C(=O)N1c2ncnn2C2(CCCCC2)[C@@H]2CCCC[C@@H]21,-30*,/,5%,-20%,/,/,-17%
CC#CC(=O)N1CCCC(N2CCN(c3cccc(Cl)c3)CC2)C1 (centres undefined),1,i,-3%,?,-4%,-24%,/
SMILES,IP6K1 inh,Luciferase inh,HEK293 viab,SNCA expr inh,NIH3T3 tox,HEK293 tox,IP6K1 conf
Cc1ccc(-c2nc(-c3nnn4c3COC(c3ccc(C)cc3)C4)no2)cc1 (centres undefined),0,i,11%,2%,i,13%,/
CCOCCOC1CCN(C(=O)c2ccccc2OC)CC1,-3,i,2%[12.5 µM],-4%,-9%,0%,/
O=C(NCc1cc(F)cc(F)c1)C1CCN(C(=O)c2ncn3c2COC(c2ccc(F)cc2)C3)CC1 (centres undefined),-8,?,-5%,?,0%,-19%,/
Cc1ccc(-c2cc3nccc(-c4cc([N+](=O)[O-])ccc4O)n3n2)cc1,-25*,/,?,?,/,/,?
COc1ccc(C)cc1-c1cn(C)c(=O)n2cc(COc3ccc(Cl)cc3)nc12,-4,i,-22%[87.6 µM],-16%[87.6 µM],?,?,/
Cn1ncc2c(C(=O)NCC3CCCCC3)cc(-c3ccc(F)cc3)nc21,-7,/,/,/,?,?,/
CN(C)c1ccc(C(=O)N[C@H]2C[C@@H](c3nc(-c4ccc5ccccc5c4)no3)N(C)C2)cc1,9,i,-11%,25%,?,?,/
N#C/C(=C\c1ccc(O)c(O)c1)C(=O)Nc1ccccc1,/,/,4%,109%,/,/,16µM*
CCOc1ccc(/C=C(\C#N)C(=O)Nc2sc3c(c2C(=O)OC)C(C(=O)OC)CC3)cc1OC (centres undefined),-29*,/,-4%,-12%,/,/,2.9µM*
Cc1cc(F)c(C(=O)Nc2cccc(-c3nncn3C(C)C)n2)cc1-n1cnc(C2CC2)c1,-35*,/,?,/,/,/,?
Fc1ccc(-c2cnc3n2C[C@H](CNCc2ccccn2)OC3)cc1,-15,i,1%[87.6 µM],-9%[87.6 µM],-19%[138 µM],?,/
COc1cccc(C(=O)N2CC(=O)Nc3ccc(C)cc3C2c2ccc(F)cc2)c1OC (centres undefined),-25*,/,-19%,1%,/,/,-14%
O=C1COCC2(CN1Cc1ccc(F)cc1Cl)CN(c1ccc(C(F)(F)F)cn1)C2,14,i,5%,-3%,?,?,/
O=C(Nc1n[nH]c(Cc2ccccc2)n1)N1CCN(C(=O)c2ccco2)CC1,-3,i,-11%,5%,-15%,i,/
COc1cccc(CN2CCOC3(CCN([S+](=O)([O-])c4ccccc4C)CC3)C2=O)c1,18,i,-4%,11%,?,?,/
COc1ccc(NC(=O)c2[nH]nc3c2CSc2ccccc2-3)c(OC)c1,-44*,/,8%,7%,/,/,-6%
Cc1noc(C)c1CC(=O)N1CCCC(c2noc(COc3ccccc3)n2)C1 (centres undefined),3,i,-19%[12.5 µM],-3%,-23%,-27%,/
Cc1ccc([C@H]2Nc3ccc(S(=O)(=O)Nc4cccc(Cl)c4C)cc3[C@H]3C=CC[C@H]32)cc1,-27*,/,-19%,-10%,/,/,-5%
O=C(Cc1cccnc1)N1CCC2(CC1)CN(Cc1ccccc1)CC2CO (centres undefined),11,i,-6%,2%,-9%,?,/
COc1ccc(CCNC(=O)c2cc3cn(C(C)C)cc3s2)cc1OC,0,i,-4%,6%,-27%,-9%,/
Cc1ccc(Cl)cc1NC(=O)c1cccc(NC(=O)N2CCSc3ncccc32)c1,7,/,-13%,-10%,/,/,/
